Experiment [1] has as its target human Constitutive Androstane Receptor (CAR), NR1I3 (gene 9970) (UniProt Q14994). The experiment in a line: NVS_NR_hCAR_Antagonist: NovaScreen (NVS) Nuclear Receptor Binding Assay for human Constitutive Androstane Receptor Antagonism (CAR) (AID 2283344). The method in brief:
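Cell-free TR-FRET binding read 1 h after dosing, antagonist mode; loss of signal versus DMSO baseline. Primary screen in duplicate at a single 25 uM; actives retested in concentration series.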

Experiment [2] has as its target Bile acid receptor (Homo sapiens) (UniProt Q96RI1). Put plainly: NVS_NR_hFXR_Agonist: NovaScreen (NVS) Nuclear Receptor Binding Assay for human Farnesoid X Receptor Agonism (FXR) (AID 2283347). The method, boiled down: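 Cell-free TR-FRET binding assay with extracted human FXR protein, agonist format, read 1 h after dosing. Primary screen at 25 uM single concentration in duplicate, actives retested in concentration series; gain of signal versus DMSO.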

Experiment [3] has as its target Estrogen receptor (Homo sapiens) (UniProt P03372). The experiment in a line: OT_ER_ERaERa_1440: Odyssey Thera (OT) 24-hour HEK293T Protein-Complementation Assay for Estrogen Receptor-alpha/-alpha Homodimer (AID 2283349).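 Note: hits raise fluorescence above DMSO for agonists and antagonists alike.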 The method, boiled down:
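Readout is the rise in mean fluorescence from reporter fragment complementation when ERα LBD (aa 310-547) units dimerize in HEK293T cells. Measured 24 h after dosing and analysed as increase over DMSO control.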

In experiment [4] the target is T1, Estrogen receptor (Homo sapiens) + Estrogen receptor beta (Homo sapiens) (UniProt P03372+Q92731). The experiment in a line: OT_ER_ERaERb_0480: Odyssey Thera (OT) 8-hour HEK293T Protein-Complementation Assay for Estrogen Receptor-alpha/-beta Heterodimer (AID 2283352). The method, boiled down: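 HEK293T protein-fragment complementation assay of ER-alpha/ER-beta LBD heterodimerisation, read 8 h after dosing. Mean nuclear/cytoplasmic fluorescence intensity measured by laser scanning cytometry; gain of signal fitted relative to DMSO.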

Experiment [5] deals with T1, Estrogen receptor (Homo sapiens) + Estrogen receptor beta (Homo sapiens). The experiment in a line: OT_ER_ERaERb_1440: Odyssey Thera (OT) 24-hour HEK293T Protein-Complementation Assay for Estrogen Receptor-alpha/-beta Homodimer (AID 2283356).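 Note: heteromer of ER alpha and ER beta binding domains; hits raise reporter fluorescence and both agonists and antagonists give an increase.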 The method, boiled down:
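HEK293T stably expressing a PCA of ER alpha LBD (aa 310-547) and ER beta LBD (aa 263-489). After 24 h compound exposure, mean fluorescence intensity in nucleus (agonists) or nucleus and cytoplasm (antagonists) measured by laser scanning cytometry versus vehicle.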

For experiment [6], the target named is Estrogen receptor beta (Homo sapiens) (UniProt Q92731). The experiment in a line: OT_ER_ERbERb_0480: Odyssey Thera (OT) 8-hour HEK293T Protein-Complementation Assay for Estrogen Receptor-beta/-beta Homodimer (AID 2283357).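 Note: active means signal gain over DMSO baseline.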 The method, boiled down: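 Readout: increase in mean fluorescence intensity (nucleus for agonists; nucleus plus cytoplasm for antagonists) relative to DMSO, from a reporter-fragment complementation of human ER-beta LBD homodimer in HEK293T cells dosed 8 hours.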

Experiment [7] concerns guinea pig Histamine Receptor (H2), gene 100729734. The experiment in a line: NVS_GPCR_gH2: NovaScreen (NVS) G Protein-Coupled Receptor Assay for guinea pig Histamine Receptor (H2) (AID 2283342). The method in brief: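 Radioligand displacement on guinea pig striatal membranes, 1 h after dosing, filter-based scintillation counting; loss of signal versus DMSO. Single-point screen at 25 uM in duplicate, then concentration-response up to 50 uM.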

Experiment [8] deals with Nuclear receptor subfamily 1 group I member 2 (Homo sapiens) (UniProt O75469). The experiment in a line: NVS_NR_hPXR: NovaScreen (NVS) Nuclear Receptor Binding Assay for human Pregnane X Receptor (PXR) (AID 2283365).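 Note: a drop in FRET signal versus DMSO baseline means the compound binds.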 The method in brief:
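Cell-free TR-FRET binding assay with extracted human PXR protein, read 2 h after dosing. Primary screen run in duplicate at 25 uM, actives followed in concentration series; loss of signal fitted against DMSO baseline.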

In experiment [9] the target is chimpanzee Androgen Receptor (AR), AR (gene 747460) (UniProt O97775). Put plainly: NVS_NR_cAR: NovaScreen (NVS) Nuclear Receptor Binding Assay for chimpanzee Androgen Receptor (AR) (AID 2283346). The method in brief: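 Cell-free radioligand displacement using receptor protein extracted from Sf9/Sf21 cells; bound radioligand measured by scintillation counting 72 hours after chemical dosing. Loss of signal versus DMSO baseline indicates binding; primary screen single-concentration in duplicate at 25 uM, actives followed in concentration series.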

Experiment [10] concerns the target Androgen Receptor/SRC-1 Co-activator, AR (gene 367) (UniProt P10275). Put plainly: OT_AR_ARSRC1_0960: Odyssey Thera (OT) 16-hour HEK293T Protein-Complementation Assay for Androgen Receptor/SRC-1 Co-activator (AID 2283353).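 Note: actives raise the signal above DMSO so potency reflects increased AR and SRC-1 complex.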 The method, boiled down:
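Interaction of AR with SRC-1 was followed by YFP fragment complementation in HEK293T cells after 16 h of dosing. Gain of nuclear-over-cytoplasmic 488 nm fluorescence against DMSO controls defined activity.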

Experiment [11] addresses Glucocorticoid receptor (Homo sapiens) (UniProt P04150). The experiment in a line: NVS_NR_hGR: NovaScreen (NVS) Nuclear Receptor Binding Assay for human Glucocorticoid Receptor (GR) (AID 2283363).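 For AC50: activity is loss of specific radioligand binding signal relative to DMSO.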 The method, boiled down: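 Cell-free radioligand binding with extracted receptor protein, read by filter-based scintillation counting 16 hours after dosing. Loss of specific signal versus DMSO baseline was scored. Primary screen ran in duplicate at 25 uM; actives were followed up in concentration series.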

For experiment [12], the target named is rat Androgen Receptor (AR), Ar (gene 24208) (UniProt P15207). The experiment in a line: NVS_NR_rAR: NovaScreen (NVS) Nuclear Receptor Binding Assay for rat Androgen Receptor (AR) (AID 2283366). The method, boiled down:
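Cell-free radioligand binding on extracts of prostate from testosterone-pretreated rats, read by filter-based scintillation counting 18 h after dosing. Loss of bound signal fitted positively versus DMSO; primary screen in duplicate at 25 uM, actives followed up in concentration series.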

For experiment [13], the target named is Estrogen receptor (Homo sapiens) (UniProt P03372). The experiment in a line: OT_ER_ERaERa_0480: Odyssey Thera (OT) 8-hour HEK293T Protein-Complementation Assay for Estrogen Receptor-alpha/-alpha Homodimer (AID 2283351).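 Note: rise in fluorescence from reassembled reporter fragments on ERα LBD homodimer in nucleus or whole cell.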 The method, boiled down:
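Binding reporter in which dimerisation of ERα LBD (aa 310-547) fusions reconstitutes a fluorescent reporter in HEK293T cells. Compounds incubated 8 h; mean fluorescence intensity increase versus DMSO scored.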

In experiment [14] the target is rat Mineralocorticoid Receptor (MR), Nr3c2 (gene 25672) (UniProt P22199). Put plainly: NVS_NR_rMR: NovaScreen (NVS) Nuclear Receptor Binding Assay for rat Mineralocorticoid Receptor (MR) (AID 2283355). The method in brief:
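Cell-free radioligand binding to MR in adrenalectomized rat brain supernatant, scintillation counted 24 h after dosing. Loss of signal versus DMSO baseline marks displacement. Primary screen in duplicate at 25 uM; actives retested as concentration series.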

In experiment [15] the target is Retinoic acid receptor alpha (Homo sapiens) (UniProt P10276). Put plainly: NVS_NR_hRAR_Antagonist: NovaScreen (NVS) Nuclear Receptor Binding Assay for human Retinoic Acid Alpha Receptor Antagonism (RAR) (AID 2283358). The method, boiled down:
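Cell-free TR-FRET binding assay on extracted receptor protein, run in antagonist mode; signal read 2 hours after chemical dosing. Loss of signal was fitted relative to DMSO baseline. Screened at 25 uM in duplicate, actives followed up in concentration series.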

For experiment [16], the target named is Estrogen receptor (Homo sapiens) (UniProt P03372). The experiment in a line: NVS_NR_hER: NovaScreen (NVS) Nuclear Receptor Binding Assay for human Estrogen Receptor (ER) (AID 2283348). The method in brief: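 Cell-free radioligand binding with protein extracted from MCF7 cells; scintillation counting 18 hours after dosing. Loss of signal versus DMSO baseline read as displacement; primary single-concentration screen at 25 uM in duplicate, actives retested in concentration series.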

Experiment [17] addresses human Thyroid Receptor Alpha (TRa), THRA (gene 7067) (UniProt P10827). The experiment in a line: NVS_NR_hTRa_Antagonist: NovaScreen (NVS) Nuclear Receptor Binding Assay for human Thyroid Receptor Alpha Antagonism (TRa) (AID 2283362).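 Note: activity is loss of signal relative to DMSO baseline.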 The method in brief:
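Cell-free AlphaLISA chemiluminescent binding read 1 h after dosing, antagonist mode; signal loss versus DMSO baseline. Primary screen in duplicate at 25 uM, then concentration series for actives.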

Experiment [18] concerns the target human Peroxisome Proliferator-activated Receptor alpha (PPARa), PPARA (gene 5465) (UniProt Q07869). The experiment in a line: NVS_NR_hPPARa: NovaScreen (NVS) Nuclear Receptor Binding Assay for human Peroxisome Proliferator-activated Receptor alpha (PPARa) (AID 2283359).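 Note: activity means loss of TR-FRET signal versus DMSO baseline.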 The method in brief: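 Cell-free binding assay with extracted human protein, read by TR-FRET 1 h after chemical dosing. Loss of signal relative to DMSO baseline indicates binding. Primary screen used duplicate single concentration (25 uM); actives followed up in concentration series.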

As usually defined, the AC50 is the concentration at which the activity in the assay is half-maximal.

Structures are written as SMILES. Inconclusive results are not listed. Activity calls are given as the source filed them. Rule for the calls: active = hit-call score of the fitted dose curve at least 0.9, where 1 is the maximum; inconclusive = response in the unintended direction; inactive = score below 0.9.

Chain of Androgen Receptor/SRC-1 Co-activator, AR (gene 367) (P10275 whole entry, looked up, the tested form may be a part): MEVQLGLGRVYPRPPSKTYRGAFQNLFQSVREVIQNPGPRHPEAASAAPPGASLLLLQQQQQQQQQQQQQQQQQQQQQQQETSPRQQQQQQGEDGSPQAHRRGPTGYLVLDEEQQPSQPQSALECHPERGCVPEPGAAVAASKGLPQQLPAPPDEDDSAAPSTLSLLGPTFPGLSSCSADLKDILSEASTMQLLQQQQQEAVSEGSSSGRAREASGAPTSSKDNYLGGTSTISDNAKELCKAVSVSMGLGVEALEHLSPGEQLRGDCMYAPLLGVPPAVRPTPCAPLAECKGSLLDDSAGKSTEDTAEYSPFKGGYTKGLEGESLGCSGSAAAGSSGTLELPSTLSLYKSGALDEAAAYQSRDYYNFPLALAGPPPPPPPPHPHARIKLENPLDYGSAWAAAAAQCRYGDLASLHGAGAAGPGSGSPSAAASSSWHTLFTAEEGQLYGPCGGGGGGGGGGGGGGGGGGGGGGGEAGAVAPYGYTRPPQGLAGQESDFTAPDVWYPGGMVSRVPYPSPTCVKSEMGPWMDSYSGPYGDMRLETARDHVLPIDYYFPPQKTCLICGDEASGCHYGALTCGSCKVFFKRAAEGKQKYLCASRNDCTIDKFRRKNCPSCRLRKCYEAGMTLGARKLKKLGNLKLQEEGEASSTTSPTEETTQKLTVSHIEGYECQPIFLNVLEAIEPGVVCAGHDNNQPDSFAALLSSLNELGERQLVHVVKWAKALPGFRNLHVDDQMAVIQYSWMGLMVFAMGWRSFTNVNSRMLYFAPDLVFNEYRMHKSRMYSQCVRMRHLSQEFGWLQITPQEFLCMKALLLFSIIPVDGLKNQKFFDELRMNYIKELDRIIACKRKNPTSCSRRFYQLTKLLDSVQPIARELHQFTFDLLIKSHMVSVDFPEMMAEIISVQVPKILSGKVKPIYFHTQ
Chain of human Thyroid Receptor Alpha (TRa), THRA (gene 7067) (P10827 whole entry, looked up): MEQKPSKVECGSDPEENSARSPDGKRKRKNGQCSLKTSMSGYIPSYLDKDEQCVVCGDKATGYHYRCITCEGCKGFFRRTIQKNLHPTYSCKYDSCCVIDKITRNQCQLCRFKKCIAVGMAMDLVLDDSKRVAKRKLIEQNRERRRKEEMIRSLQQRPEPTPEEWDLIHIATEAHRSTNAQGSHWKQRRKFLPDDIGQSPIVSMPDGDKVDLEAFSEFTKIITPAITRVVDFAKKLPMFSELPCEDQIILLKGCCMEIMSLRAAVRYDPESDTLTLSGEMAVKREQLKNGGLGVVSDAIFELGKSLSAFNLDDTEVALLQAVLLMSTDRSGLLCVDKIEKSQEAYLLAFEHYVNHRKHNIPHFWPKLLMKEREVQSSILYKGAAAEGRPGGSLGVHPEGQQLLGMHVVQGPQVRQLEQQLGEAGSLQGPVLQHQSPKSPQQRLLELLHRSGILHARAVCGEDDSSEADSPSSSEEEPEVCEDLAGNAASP
Chain of Estrogen receptor beta (Homo sapiens) (Q92731 whole entry, looked up, the tested form may be a part): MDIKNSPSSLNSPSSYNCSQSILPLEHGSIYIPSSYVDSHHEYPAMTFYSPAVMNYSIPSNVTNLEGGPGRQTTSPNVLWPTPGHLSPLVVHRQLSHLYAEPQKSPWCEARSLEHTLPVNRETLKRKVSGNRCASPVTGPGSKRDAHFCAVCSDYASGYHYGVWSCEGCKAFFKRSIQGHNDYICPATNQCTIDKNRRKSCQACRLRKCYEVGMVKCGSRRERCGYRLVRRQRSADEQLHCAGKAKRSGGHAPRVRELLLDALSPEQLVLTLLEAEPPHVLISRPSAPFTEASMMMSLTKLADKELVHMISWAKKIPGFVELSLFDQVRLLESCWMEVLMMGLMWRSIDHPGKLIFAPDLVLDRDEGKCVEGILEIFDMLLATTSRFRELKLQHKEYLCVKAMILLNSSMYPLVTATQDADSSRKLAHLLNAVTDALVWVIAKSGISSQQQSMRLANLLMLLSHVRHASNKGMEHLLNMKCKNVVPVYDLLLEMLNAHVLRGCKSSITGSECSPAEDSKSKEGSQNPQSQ
Chain of Glucocorticoid receptor (Homo sapiens) (P04150 whole entry, looked up): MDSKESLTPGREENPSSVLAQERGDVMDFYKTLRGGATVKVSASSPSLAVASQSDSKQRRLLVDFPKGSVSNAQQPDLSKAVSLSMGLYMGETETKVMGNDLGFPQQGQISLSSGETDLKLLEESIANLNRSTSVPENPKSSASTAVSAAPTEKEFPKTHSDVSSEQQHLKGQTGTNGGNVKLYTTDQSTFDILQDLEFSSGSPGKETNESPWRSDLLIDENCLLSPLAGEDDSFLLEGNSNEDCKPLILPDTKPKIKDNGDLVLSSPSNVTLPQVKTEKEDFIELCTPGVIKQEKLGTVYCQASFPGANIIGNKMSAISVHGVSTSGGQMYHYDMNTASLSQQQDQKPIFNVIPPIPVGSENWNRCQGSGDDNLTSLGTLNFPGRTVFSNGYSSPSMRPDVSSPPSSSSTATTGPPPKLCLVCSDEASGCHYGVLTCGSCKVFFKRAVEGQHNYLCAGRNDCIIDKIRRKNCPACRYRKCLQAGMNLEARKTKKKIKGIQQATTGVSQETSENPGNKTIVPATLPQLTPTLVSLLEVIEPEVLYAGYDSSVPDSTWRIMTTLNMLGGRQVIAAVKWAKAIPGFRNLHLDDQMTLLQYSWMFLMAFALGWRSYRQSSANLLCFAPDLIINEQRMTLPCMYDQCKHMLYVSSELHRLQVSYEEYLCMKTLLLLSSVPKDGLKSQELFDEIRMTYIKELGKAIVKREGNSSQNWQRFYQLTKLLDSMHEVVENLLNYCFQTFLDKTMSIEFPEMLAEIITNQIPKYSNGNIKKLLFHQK
Chain of Nuclear receptor subfamily 1 group I member 2 (Homo sapiens) (O75469 whole entry, looked up): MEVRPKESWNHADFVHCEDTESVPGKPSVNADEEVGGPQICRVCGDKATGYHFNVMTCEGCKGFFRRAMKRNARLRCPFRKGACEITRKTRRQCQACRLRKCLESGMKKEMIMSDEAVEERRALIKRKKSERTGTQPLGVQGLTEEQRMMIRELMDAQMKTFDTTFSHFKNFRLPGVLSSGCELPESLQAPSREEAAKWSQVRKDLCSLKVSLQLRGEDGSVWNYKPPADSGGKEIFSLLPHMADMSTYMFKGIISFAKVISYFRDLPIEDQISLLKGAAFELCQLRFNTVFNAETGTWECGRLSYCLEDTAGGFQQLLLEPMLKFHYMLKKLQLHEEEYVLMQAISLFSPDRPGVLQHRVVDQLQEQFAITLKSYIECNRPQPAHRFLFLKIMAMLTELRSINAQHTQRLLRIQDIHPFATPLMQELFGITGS
Chain of chimpanzee Androgen Receptor (AR), AR (gene 747460) (O97775 whole entry, looked up): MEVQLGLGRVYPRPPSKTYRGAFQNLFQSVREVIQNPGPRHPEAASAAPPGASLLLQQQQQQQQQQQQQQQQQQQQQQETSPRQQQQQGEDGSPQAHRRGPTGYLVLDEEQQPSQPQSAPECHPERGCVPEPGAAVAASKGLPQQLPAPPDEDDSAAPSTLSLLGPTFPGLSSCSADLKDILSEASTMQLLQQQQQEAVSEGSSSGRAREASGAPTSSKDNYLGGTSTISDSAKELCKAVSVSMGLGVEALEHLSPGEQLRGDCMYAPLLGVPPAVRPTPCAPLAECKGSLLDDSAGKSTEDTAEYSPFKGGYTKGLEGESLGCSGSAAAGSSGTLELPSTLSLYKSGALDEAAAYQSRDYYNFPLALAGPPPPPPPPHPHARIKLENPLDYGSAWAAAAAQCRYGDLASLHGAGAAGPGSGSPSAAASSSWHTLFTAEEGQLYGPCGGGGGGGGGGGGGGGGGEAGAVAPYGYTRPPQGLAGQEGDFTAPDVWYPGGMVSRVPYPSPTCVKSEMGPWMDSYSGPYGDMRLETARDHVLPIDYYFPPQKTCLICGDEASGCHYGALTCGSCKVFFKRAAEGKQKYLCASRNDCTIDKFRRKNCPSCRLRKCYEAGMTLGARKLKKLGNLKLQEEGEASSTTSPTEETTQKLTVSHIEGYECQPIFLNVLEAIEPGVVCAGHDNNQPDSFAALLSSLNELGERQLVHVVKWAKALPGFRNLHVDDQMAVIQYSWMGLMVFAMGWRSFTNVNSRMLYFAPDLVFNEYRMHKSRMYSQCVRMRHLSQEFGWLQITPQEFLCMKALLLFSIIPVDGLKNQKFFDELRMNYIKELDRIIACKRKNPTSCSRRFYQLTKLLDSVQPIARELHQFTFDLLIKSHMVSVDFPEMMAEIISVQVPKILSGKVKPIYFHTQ
Chain of Retinoic acid receptor alpha (Homo sapiens) (P10276 whole entry, looked up): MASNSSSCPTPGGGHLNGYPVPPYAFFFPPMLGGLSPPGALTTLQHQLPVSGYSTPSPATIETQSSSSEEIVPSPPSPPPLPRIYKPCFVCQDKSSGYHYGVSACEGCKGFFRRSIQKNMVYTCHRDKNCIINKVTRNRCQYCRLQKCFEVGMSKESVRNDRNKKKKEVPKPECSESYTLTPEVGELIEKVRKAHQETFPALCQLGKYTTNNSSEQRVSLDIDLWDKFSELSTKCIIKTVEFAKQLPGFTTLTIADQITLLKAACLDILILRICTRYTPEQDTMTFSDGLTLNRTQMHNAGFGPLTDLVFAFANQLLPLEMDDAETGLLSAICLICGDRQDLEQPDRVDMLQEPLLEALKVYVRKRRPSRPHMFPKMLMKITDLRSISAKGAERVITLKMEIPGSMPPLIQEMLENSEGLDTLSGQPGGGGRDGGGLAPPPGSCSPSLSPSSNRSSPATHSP
Chain of human Constitutive Androstane Receptor (CAR), NR1I3 (gene 9970) (Q14994 whole entry, looked up): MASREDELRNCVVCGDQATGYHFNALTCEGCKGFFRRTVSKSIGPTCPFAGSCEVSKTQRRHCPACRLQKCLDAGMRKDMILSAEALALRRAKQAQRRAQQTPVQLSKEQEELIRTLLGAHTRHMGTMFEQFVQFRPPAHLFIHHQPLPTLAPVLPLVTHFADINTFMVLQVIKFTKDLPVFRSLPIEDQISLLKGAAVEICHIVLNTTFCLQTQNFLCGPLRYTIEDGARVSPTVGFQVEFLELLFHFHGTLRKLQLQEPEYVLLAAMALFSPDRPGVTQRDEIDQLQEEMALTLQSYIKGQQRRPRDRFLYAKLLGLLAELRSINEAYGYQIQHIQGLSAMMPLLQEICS

For the compound `CCOc1nc(F)cc2nc(S(=O)(=O)Nc3c(Cl)cccc3Cl)nn12`, the compound was called inactive in experiment [1], in [2], in experiment [3], in [4], in experiment [5] and in experiment [6].

As to `CCNP(=S)(OC)O/C(C)=C/C(=O)OC(C)C` (configuration not stated), the AC50 in experiment [7] is 16.1 µM (active). In addition, the call in experiment [3], in experiment [5], in [6] and in experiment [8] was inactive.

For `CCCCOCN(C(=O)CCl)c1c(CC)cccc1CC`, the AC50 was 14.6 µM (active) in experiment [1], 21.8 µM (active) in experiment [10] and 8.18 µM (active) in experiment [11]. The compound was classed as inactive in experiment [9], in experiment [3], in experiment [5], in experiment [6] and in experiment [12].

Take `CSC(=O)c1c(C(F)F)nc(C(F)(F)F)c(C(=O)SC)c1CC(C)C`: the outcome in experiment [7] and in experiment [13] was inactive. In addition, the AC50 in [3] was 47.1 µM (active); in experiment [4] it was 31.9 µM (active); in experiment [5], 31 µM (active); in experiment [6], 18.1 µM (active).

As to `CCOc1cc(C(C)(C)C)ccc1C1COC(c2c(F)cccc2F)=N1` (configuration not stated), the call in experiment [1], in [3], in [4], in experiment [14], in experiment [5] and in experiment [6] was inactive. Also, the compound was called inactive in experiment [15]. In addition, the AC50 in [10] is 20.1 µM (active).

For the compound `CCCN(CC)CC1COC2(CCC(C(C)(C)C)CC2)O1` (configuration not stated), the AC50 was 9.65 µM (active) in [7] and 32.2 µM (active) in experiment [5]. For the same compound, the outcome in experiment [3], in [6], in [11] and in [8] was inactive.

`Nc1cnn(-c2ccccc2)c(=O)c1Cl`: the outcome in experiment [16], in experiment [3], in experiment [13], in [4], in [5] and in experiment [6] was inactive.

In the case of `COP(=S)(OC)SCn1nnc2ccccc2c1=O`, the call in experiment [1], in experiment [3], in experiment [4], in [10], in experiment [5] and in experiment [6] was inactive. In addition, the call in experiment [12] was inactive. In addition, the AC50 in [9] was 16.1 µM (active).

For the compound `Cn1c(-c2ccccc2)cc(-c2ccccc2)[n+]1C`, the compound was classed as inactive in [7], in experiment [3], in [4] and in experiment [6].

In the case of `CN=C=S`, the call in experiment [1], in [3], in experiment [13], in experiment [15] and in experiment [17] was inactive.

As to `N#Cc1c(Cl)cccc1Cl`, the compound was classed as inactive in experiment [1], in [3], in experiment [4], in experiment [5], in [6] and in experiment [17]. Further, the compound was called inactive in experiment [11] and in experiment [8].

`C=C(C)CN(CC)c1c([N+](=O)[O-])cc(C(F)(F)F)cc1[N+](=O)[O-]`: the outcome in [1], in [9], in experiment [3] and in experiment [6] was inactive. Also, the AC50 in experiment [4] is 50 µM (active); in experiment [5], 79.2 µM (active).

As to `CCN(CC)C(=O)C(C)Oc1cccc2ccccc12` (configuration not stated), the concentration at half-maximal activity (AC50) is 34.2 µM (active) in [1] and 11.5 µM (active) in [9]. The result in experiment [3], in [13], in experiment [4], in [5] and in [6] was inactive.

With `CCC(C)n1c(=O)[nH]c(C)c(Br)c1=O` (configuration not stated), the compound was called inactive in [1], in experiment [3], in experiment [4] and in [5].

As to `CCOC(=O)C(C)OC(=O)c1cc(Oc2ccc(C(F)(F)F)cc2Cl)ccc1[N+](=O)[O-]` (configuration not stated), the outcome in [1], in [3], in [13], in [4], in [5] and in [6] was inactive. The result in experiment [15], in [18], in experiment [17] and in experiment [11] was inactive.

These data come from PubChem BioAssay (EPA / NIEHS).
